aSyn rescue: qHTS of alpha-syn Inhibitors; Yeast expressing alpha-synuclein, growth rescue, BacTiter-Glo, 24 h; Potency, µM (titrated, usually from 46.1 µM), inactives show at the highest dose growth rescue (activation), hits mostly activators; 370,000 tested, 0.14% active; also: % of control where 0% means no effect; nearly all actives have a fitted effect of over 65% in size
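Readout is rescue of growth in alpha-synuclein-expressing yeast, so inhibitors of toxicity appear as activators. Growth after 24 hr at 30 deg C in galactose medium is quantified by luminescence.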
Abeta yeast res: qHTS for compounds that reverse cellular toxicity of Amyloid beta (A-beta) peptide in yeast: Primary Screen; Potency, µM (titrated, usually from 46.1 µM), hits mostly activators; yeast expressing A-beta42, growth rescue, OD600, 48 h; response scale: 0% DMSO, 100% iron-clioquinol control; 410,000 tested, 0.063% active; also: nearly all actives have a fitted effect of over 55% in size
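Growth rescue measured by 600 nm absorbance after 48 h yeast culture at 30 C with compound. Values normalized between DMSO and an equimolar ferric chloride plus clioquinol control.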
FUS suppressor: qHTS for Suppressors of FUS Proteinopathy: Primary screen using FUS-linked yeast assay | 390,000 tested, 0.24% active | Potency, µM (titrated, usually from 76.6 µM), hits mostly activators | S. cerevisiae FUS-expressing, growth rescue, OD600, 24 h;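 also: plate controls were DMSO vehicle for no effect and reference control for full effect; nearly all actives have a fitted effect of over 55% in size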
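Compound concentration series was pinned onto galactose-induced FUS-expressing yeast seeded at OD 0.005. Plates sat 24hr at 30C; absorbance at 600 nm gave growth. DMSO served as background control.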
TDP43 rescue: qHTS of TDP-43 Inhibitors; 410,000 tested, 1.8% active; AID 652104, 2013; TDP-43 expressing yeast growth rescue, BacTiter-Glo, 24 h; Potency, µM (series often up to 46.1 µM), for the others: at the top dose growth rescue (activation), hits mostly activators; also: % of control where 0% means no effect; nearly all actives have a fitted effect of over 50% in size
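Galactose-induced TDP-43 yeast, OD600=0.02, compound pinned; 24 hr, 30 deg C; BacTiter-Glo luminescence for growth. Inhibitors of TDP-43 toxicity read as activators.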
Starred values were filed as active, the others as inactive; i = inactive; ? = inconclusive; · = not tested or not shown; [ ] = remark or other dose. An excerpt weighted towards active compounds, which were near 2.1% of everything screened. Calls follow the shape of the dose curve; as a rule, active = well fitted curve in the direction sought with a large enough effect; inconclusive = small, poorly fitted or top-dose-only effect, or another doubt; inactive = no such curve, though single readings can be large; an effect the other way counts as inactive or inconclusive. Potency is read from the fitted curve at half-maximal effect.

SMILES	aSyn rescue	Abeta yeast res	FUS suppressor	TDP43 rescue
Cc1sc2ncnc(N3CCC(C(=O)Nc4cc(Cl)ccc4Cl)CC3)c2c1C	-10%	i	i	11µM*
CN1CCN(C(=O)/C=C/c2ccc(C#N)cc2)CC1	1%	i	i	13%
CCCSc1ccc2nc(-c3ccccc3)cn2c1	-18%	i	·	-14%
CC(C)c1nc2sc3c(=S)nc[nH]c3c2c2c1CCC2	3%	i	i	16µM*
O=C(c1ccco1)N1CCN(C(=O)c2ccc(-c3ccccc3Cl)o2)CC1	-3%[1.84 µM]	i	i	14µM*
CC(C)(C)c1ccc(Cn2cnc(-c3ccc([N+](=O)[O-])cc3)c2)cc1	4%	i	·	32µM*
CC(=O)Nc1ccc(NC(=O)CS(=O)(=O)c2cn(CC(=O)N3CCC(C)CC3)c3ccccc23)cc1	0%	i	i	-3%
CCc1ccc2c(c1)NC(c1cccnc1)=NC(c1ccc(C(C)(C)C)cc1)=N2	·	i	?	9%
COc1cc(NC(=O)Nc2ccc3c(c2)OCO3)cc(OC)c1OC	2%	i	i	2%
O=C1CC2(CCN(S(=O)(=O)c3ccccc3)CC2)Oc2ccccc21	15%	i	i	20µM*
